Data published in PubChem BioAssay (NCATS).
Records with an inconclusive call do not appear. A number with no mark means an inactive call. Calls follow the shape of the dose curve; as a rule, active = well fitted curve in the direction sought with a large enough effect; inconclusive = small, poorly fitted or top-dose-only effect, or another doubt; inactive = no such curve, though single readings can be large or run the other way. Where a SMILES comes first, the peptide text is derived from it.

Biological target: Protein phosphatase 1D (Homo sapiens) (UniProt O15297)
Sequence (O15297 whole entry, looked up): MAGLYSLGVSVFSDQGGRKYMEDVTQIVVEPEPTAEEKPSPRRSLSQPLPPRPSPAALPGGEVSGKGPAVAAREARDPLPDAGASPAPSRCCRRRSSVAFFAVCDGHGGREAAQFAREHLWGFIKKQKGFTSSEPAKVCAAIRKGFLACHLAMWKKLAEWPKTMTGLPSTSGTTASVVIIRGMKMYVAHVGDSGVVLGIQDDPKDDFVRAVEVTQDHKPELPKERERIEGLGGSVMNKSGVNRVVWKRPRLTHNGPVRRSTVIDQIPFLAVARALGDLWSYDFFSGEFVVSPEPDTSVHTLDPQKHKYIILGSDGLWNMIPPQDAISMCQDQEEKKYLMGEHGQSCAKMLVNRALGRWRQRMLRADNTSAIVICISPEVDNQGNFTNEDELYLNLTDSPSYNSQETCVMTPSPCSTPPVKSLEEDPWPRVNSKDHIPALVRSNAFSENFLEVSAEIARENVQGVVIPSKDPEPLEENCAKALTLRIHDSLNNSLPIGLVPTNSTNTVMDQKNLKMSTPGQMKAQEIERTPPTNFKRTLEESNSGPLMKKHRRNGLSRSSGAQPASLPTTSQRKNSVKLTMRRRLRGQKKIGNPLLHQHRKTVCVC
Experiment: Rhodamine-PBP qHTS Assay for Modulators of WT P53-Induced Phosphatase 1 (WIP1) (AID 1347425)
Conditions: recombinant WIP1, Rhodamine-PBP phosphate fluorescence, real-time; series mostly up to 57.5 µM; activity change, negative = inhibition: at the top concentration
Source text: Assay Provider (PI): Nathan Coussens Ph.D.
National Center for Advancing Translational Sciences (NCATS), Rockville, MD
National Institute of Health (NIH), Bethesda, Maryland
WT P53-Induced Phosphatase 1 (WIP1) is a member of the magnesium-dependent serine/threonine protein phosphatase (PPM) family and is induced by P53 in response to DNA damage. In several human cancers, the WIP1 protein is overexpressed, which is generally associated with a worse prognosis. Although WIP1 is an attractive therapeutic target, no potent, selective, and bioactive small-molecule modulator with favorable pharmacokinetics has been reported. Phosphatase enzymes are among the most challenging targets for small molecules because of the difficulty of achieving both modulator selectivity and bioavailability. Another major obstacle has been the availability of robust and physiologically relevant phosphatase assays that are suitable for high-throughput screening.
Here, we describe two orthogonal biochemical WIP1 activity assays that utilize phosphopeptides from native WIP1 substrates. We optimized a RapidFire MS assay to quantify the enzymatically dephosphorylated peptide reaction product in a 384-well format. Additionally, a redshifted Rhodamine-PBP fluorescence assay was optimized in a 1,536-well format to enable real-time WIP1 activity measurements through the detection of the orthogonal reaction product, Pi. We validated these two optimized assays by quantitative high-throughput screening against the National Center for Advancing Translational Sciences (NCATS) Pharmaceutical Collection and used secondary assays to confirm and evaluate inhibitors identified in the primary screen.
SEQUENCE No. (e.g., 1, 2, 3, etc.); […] (e.g., Cells, Incubation, Reagent, etc.); VALUE; DESCRIPTION
1; Reagent; 3 uL; WIP1 (6.7 nM), Rh-PBP (13.3 uM), columns 1-48
3; Library Compounds; 23 nL; NCATS Pharmaceutical Collection, column 5-48
4; Control Compounds; DMSO in column 2, GSK2830371 (57.5 uM, final) in 3-fold serial dilutions in column 3, GSK2830371 (1.15 uM, final) in column 4
5; Time; 1 hr; incubation
6; Detection; fluorescence (f0); ViewLux, excitation filter = 525 nm, emission filter = 598 nm
7; Reagent; 1 uL; VEPP-pS-QETFS (40 uM), columns 2-48
8; Detection; fluorescence (f1); ViewLux, excitation filter = 525 nm, emission filter = 598 nm
NOTES (numbers refer to sequence above)
1 & 2; Black medium binding Greiner 1536-well plates (# 789176-F); assay buffer: 50 mM Tris-HCl pH 7.5, 30 mM MgCl2, 1mM TCEP, 0.1 mM EGTA, 75 ug/mL BSA; dispensed with a BioRaptr liquid handler (Beckman Coulter).
3 & 4; Kalypsys pintool (equipped with 1536 pinhead, Wako USA) transfer. Tip wash sequence: DMSO, methanol, 3 sec vacuum dry.
5; Room temperature incubation.
7; VEPPL-pS-QETFS in assay buffer dispensed with a BioRaptr; final reaction conditions: 5 nM WIP1, 10 uM VEPPL-pS-QETFS, 10 uM Rh-PBP, 50 mM Tris-HCl pH 7.5, 30 mM MgCl2, 1 mM TCEP, 0.1 mM EGTA, 75 ug/mL BSA.
8; Measurement taken at 1 min intervals for 11 min. Delta readout = f1 - f0.

| SMILES | activity change, negative = inhibition |
| --- | --- |
| COC(=O)c1cc(Cl)ccc1NS(=O)(=O)C(F)(F)F | -18.4% |
| CO/N=C(/C(=O)N[C@@H]1C(=O)N2C(C(=O)O)=C(Cn3nnc(C)n3)CS[C@H]12)c1csc(N)n1 | 5.64% |
| CC1c2ccccc2CN1NC(=O)c1ccc(Cl)c(S(N)(=O)=O)c1 (stereo not given) | -10.1% |
| C=CC[N+]1([C@H]2C[C@H]3[C@@H]4CC[C@H]5C[C@H](OC(C)=O)[C@@H](N6CCCCC6)C[C@]5(C)[C@H]4CC[C@]3(C)[C@H]2OC(=O)CC)CCCCC1 | 23.9% |
| CCCC(=O)O[C@]1(C(=O)COC(=O)CC)CC[C@H]2[C@@H]3CCC4=CC(=O)CC[C@]4(C)[C@H]3[C@@H](O)C[C@@]21C | 1.16% [at 23.8 µM] |
| CCCCCCCCCCCCCC[N+](C)(C)C | 32.1% |
| COc1cc(C(=O)NC2CCCNC2)cc(OC)c1OC (stereo not given) | 16.8% |
| COC(=O)/C=C(/C)N | 10.7% |
| O=C(O)Cn1cnnn1 | 10.7% |
| CCOc1c(N2CCOCC2)cnn(C)c1=O | -1.78% |
| CC(C)OP(=O)(CP(=O)(OC(C)C)OC(C)C)OC(C)C | 18.3% |
| Oc1ccccc1 | 10% |
| c1ccc(C(O[C@H]2CCCN(CCc3ccc4c(c3)OCO4)C2)c2ccccc2)cc1 | 23.8% |
| CN1C(=O)CC(C)(c2ccccc2)C1=O (stereo not given) | -6.95% |
| CNC[C@H](O)[C@@H](O)[C@H](O)[C@H](O)CO | 8.96% |
| CC(C)(C)c1ccc(C(=O)CCCCl)cc1 | 12% |
| CC(C)(C)C1CCC(CC2=C(O)c3ccccc3C(=O)C2=O)CC1 (stereo not given) | -2.19% |
| O=[N+]([O-])c1cncn1CCN1CCOCC1 | -0.541% |
| NCC[C@H](O)C(=O)N[C@@H]1C[C@H](N)[C@@H](O[C@H]2O[C@H](CN)[C@@H](O)[C@H](O)[C@@H]2O)[C@H](O)[C@@H]1O[C@H]1O[C@H](CO)[C@@H](O)[C@H](N)[C@@H]1O | 3.01% [at 0.575 µM] |
| CC(C)(C)C(=O)OCOC(=O)C1N2C(=O)CC2S(=O)(=O)C1(C)C (stereo not given) | 1.26% |

| SMILES | activity change, negative = inhibition |
| --- | --- |
| Nc1c(I)cc(I)c(C(=O)N(CCC(=O)O)c2ccccc2)c1I | -11.7% |
| CC(=O)[C@H]1CC[C@H]2[C@@H]3C=CC4=CC(=O)CC[C@@]4(C)[C@@H]3CC[C@]12C | -3.77% |
| C[N+]1(C)CCC(OC(=O)C(O)(c2ccccc2)C2CCCC2)C1 (stereo not given) | 0.323% |
| CCCCCC(=O)O[C@]1(C(C)=O)CC[C@H]2[C@@H]3CCC4=CC(=O)CC[C@]4(C)[C@H]3CC[C@@]21C | 7.72% |
| NS(=O)(=O)c1cc2c(cc1Cl)CN(C1CCCCC1)C2=O | 16.6% |
| CN(C)CCCOC1(Cc2ccccc2)CCCCCC1 | 12.9% |
| CCCCN(CCN(CCCC)C(=O)N1CCOCC1)C(=O)N1CCOCC1 | 2.78% |
| Cc1cccc(N(C)C(=S)Oc2ccc3c(c2)CCC3)c1 | 9.97% |
| CC(C(O)c1ccccc1)N(C)CCOC(c1ccccc1)c1ccccc1 (stereo not given) | 34.9% |
| CCCCOC(=O)CCCCCCCCC(=O)OCCCC | -3.71% |
| CCC1=C[C@@H]2CN(C1)Cc1c([nH]c3ccccc13)[C@@](C(=O)OC)(c1cc3c(cc1OC)N(C)[C@H]1[C@@](O)(C(=O)OC)[C@H](OC(C)=O)[C@]4(CC)C=CCN5CC[C@]31[C@@H]54)C2 | 31.3% |
| O=C(O)c1ccccc1S | -1.33% |
| Cc1ncc(CO)c(CO)c1O | -1.76% |
| COC(=O)C1=C(C)NC(C)=C(C(=O)OCCc2ccc(N3CCN(C(c4ccccc4)c4ccccc4)CC3)cc2)C1c1cccc([N+](=O)[O-])c1 (stereo not given) | -8.19% |
| NCC(=O)O | 7.29% [at 23.8 µM] |
| CCN(CC)CC(=O)Nc1c(C)cccc1C(=O)OC | 4.63% |
| CC(=O)CC/C=C(\C)CC/C=C(\C)CC/C=C(\C)CCC=C(C)C | 10.3% |
| COC(=O)c1cc(S(N)(=O)=O)ccc1OC | 1.04% |
| CC(=O)N[C@@H](CO)C(=O)N[C@@H](CC(=O)O)C(=O)N[C@@H](CCCCN)C(=O)N1CCC[C@H]1C(=O)O (Ac-SDKP-OH) | -2.39% |
| COc1ccc(CCC(C)=O)cc1 | 48.6% |
